Among all 220,000 compounds or so, about 2,100 (0.95%) were called active.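 How the source made its calls: active means compounds that cut the binding signal by more than half at the single screening dose; inactive means the rest.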 The full list was thinned out, with actives kept by preference.
These compounds were tested against Induced myeloid leukemia cell differentiation protein Mcl-1 (Homo sapiens) (UniProt Q07820) (assay: Mcl-1/Bid binding inhibitors, primary screen, biochemical, TR-FRET, 1536-well (AID 1021;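 further: His-tagged Mcl-1 with europium anti-His antibody binding Bid BH3 peptide; 0% = Mcl-1 plus peptide wells and 100% = peptide-only wells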)). Details: TR-FRET Mcl-1/Bid-Dy647 peptide binding, at 21.7 µM, stronger effect = higher value.
Induced myeloid leukemia cell differentiation protein Mcl-1 (Homo sapiens), sequence (Q07820 whole entry, looked up): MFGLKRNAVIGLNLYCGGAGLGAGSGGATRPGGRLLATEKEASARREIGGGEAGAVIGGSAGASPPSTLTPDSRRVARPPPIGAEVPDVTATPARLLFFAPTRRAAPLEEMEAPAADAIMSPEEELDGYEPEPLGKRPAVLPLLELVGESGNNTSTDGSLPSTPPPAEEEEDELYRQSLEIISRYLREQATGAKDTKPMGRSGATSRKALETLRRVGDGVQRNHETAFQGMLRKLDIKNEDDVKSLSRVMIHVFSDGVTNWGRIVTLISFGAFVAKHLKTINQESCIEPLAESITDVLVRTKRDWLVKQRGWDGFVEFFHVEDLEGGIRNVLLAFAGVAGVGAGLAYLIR

Row | SMILES | inhibition
1 | O=C(CN1CCN(c2ccc(O)cc2)CC1)Nc1cc(S(=O)(=O)N2CCOCC2)ccc1Cl | -49.6% (inactive)
2 | CCOC(=O)CNC(=O)CSc1nnc(-c2cccc(OC)c2)n1CC | -3.85% (inactive)
3 | Cc1cc(/C=C2/C(=N)N3C(=NC2=O)SN=C3S(C)(=O)=O)c(C)n1-c1ccccc1 | -35.9% (inactive)
4 | CCOC(=O)c1c(NC(=O)c2cccs2)sc(C)c1C | -14.7% (inactive)
5 | Cc1cccc(C2C3=C(CCCC3=O)N=C3c4ccccc4C(=O)C32)c1 (stereo not given) | -45% (inactive)
6 | CCCC/S(C)=N/S(=O)(=O)c1ccc(C)cc1 (stereo not given) | 4.25% (inactive)
7 | COc1ccc2c(c1)C(C)=CC(C)(C)N2C(=O)CNCc1ccc2c(c1)OCO2 | 62% (active)
8 | Clc1ccccc1CSc1nnc(-c2ccco2)c(-c2ccco2)n1 | 99.3% (active)
9 | Cc1cc(F)ccc1NC(=O)C(C)n1c2ccccc2c2nc(=O)cc(C)n21 (stereo not given) | -4.95% (inactive)
10 | COC(=O)CN1C(C)=Nc2ccc(Br)cc2C1c1ccccc1 (stereo not given) | 67.2% (active)
11 | Cc1ccc(S(=O)(=O)c2ccc(Cl)cc2)cc1S(=O)(=O)NC(C(=O)O)C(C)C (stereo not given) | 4.83% (inactive)
12 | COc1ccc2nc(Nc3nc4ccc(NC(C)=O)cc4s3)sc2c1 | 72.8% (active)
13 | Cc1ccsc1/C=C1\SC(N2CCOCC2)=NC1=O | -15.9% (inactive)
14 | Cc1ccc(S(=O)(=O)/N=S(\C)C(C)C)cc1 (stereo not given) | 89.4% (active)
15 | COc1c(C=O)c(CCN(C)C(=O)c2ccc(F)cc2)cc2c1OCO2 | 0.65% (inactive)
16 | COc1cccc(C(=O)Nc2cccnc2)c1OC | -18.8% (inactive)
17 | CC(=O)NC(CC(=O)O)c1ccc(F)cc1 (stereo not given) | -2.56% (inactive)
18 | Cc1nn(-c2ccccc2)c2c1C(c1cccc([N+](=O)[O-])c1)N(c1ccccc1)C(=O)N2 (stereo not given) | -12.3% (inactive)
19 | O=C(NC1CC1)c1ccc2c(c1)NC(=O)c1ccccc1S2 | -30.3% (inactive)
20 | CNC1(c2nnnn2-c2c(C)cccc2C)CCOC(C)(C)C1 (stereo not given) | -15.5% (inactive)

Row | SMILES | inhibition
21 | COc1ccccc1NC(=O)CSc1nc2sc(C)c(C)c2c(=O)n1Cc1ccco1 | -24.2% (inactive)
22 | O=C(Nc1ccc(Cl)cc1)N1CCc2[nH]c3ccccc3c2C1 | 83.8% (active)
23 | Cc1ccc(NNC(=O)C2CCC2)cc1C | -13% (inactive)
24 | O=C(COC(=O)Cn1cnc2ccccc2c1=O)NCc1ccccc1Cl | 8.62% (inactive)
25 | CCOC(=O)Nc1ccc(NC(=O)OCC)cc1 | -26.4% (inactive)
26 | CCOC(=O)C(NC(=O)CC(C)C)(Nc1sc2c(c1C(N)=O)CCCC2)C(F)(F)F (stereo not given) | -1.21% (inactive)
27 | CC(O)CNCCOc1cccc(Oc2ccccc2)c1 (stereo not given) | -8.32% (inactive)
28 | Cc1ccc(NC(=S)N2CCN(c3ncccn3)CC2)cc1C | 92.2% (active)
29 | Cn1cccc1/C=N/NC(=O)CNc1cccc2ccccc12 | -45.9% (inactive)
30 | CCN(CC)S(=O)(=O)c1ccc(N2CCCC2)c(NS(=O)(=O)c2cccs2)c1 | -28.4% (inactive)
31 | CCN(CC)c1ccc(NC(=O)C2CCC(CNc3c(N4CCCC4)c(=O)c3=O)CC2)c(C)c1 (stereo not given) | -70.9% (inactive)
32 | O=C(CN1CCCCCC1)NCCN1C(=O)S/C(=C\c2ccccc2Cl)C1=O | -7.27% (inactive)
33 | Cc1ccc(-c2cc(C(=O)NCc3cn(C)nc3C)c3cc(Br)ccc3n2)cc1 | 57.4% (active)
34 | O=C(O)CSCC(=O)Nc1cccc(C(F)(F)F)c1 | -0.04% (inactive)
35 | CCCNC(=O)NC(=O)COC(=O)CC(NC(N)=O)c1ccc(Cl)cc1 (stereo not given) | -14.2% (inactive)
36 | COC(=O)NNC1=CC(=O)CC(C)(C)C1 | -13.6% (inactive)
37 | Cc1ccccc1CCN(CC(=O)NC1CCCCC1)C(=O)c1csnn1 | -16.2% (inactive)
38 | COc1ccc(Cl)cc1C(=O)NCc1cn(C)nc1C | -17.2% (inactive)
39 | COc1ccc2nc(NC(=O)c3ccc(Br)s3)sc2c1 | 4.41% (inactive)
40 | Cc1ccc(S/C(=N\S(=O)(=O)c2ccc(Cl)cc2)c2ccccc2)cc1 | 61.7% (active)

Row | SMILES | inhibition
41 | CC(NC(=O)COC(=O)c1ccc2c(c1)OCO2)c1ccccc1 (stereo not given) | -4.79% (inactive)
42 | COC(=O)C1=C(N)Oc2cc(C)[nH]c(=O)c2C1c1ccc(Cl)cc1 (stereo not given) | -43.4% (inactive)
43 | [O-][N+]12CCCCC1CCCC2CO (stereo not given) | -0.58% (inactive)
44 | O=C(COC(=O)c1cccc(Br)c1)Nc1cccc2c1C(=O)c1ccccc1C2=O | 8.65% (inactive)
45 | Cc1ccccc1-c1nnc(SCC(=O)NCc2ccc3c(c2)OCO3)n1C | -9.98% (inactive)
46 | O=c1cc(C(F)(F)F)[nH]c(=O)n1C1CCCCC1 | -10.9% (inactive)
47 | CCn1c(COc2ccccc2)nnc1SCC(=O)NCc1ccco1 | -25.4% (inactive)
48 | CCNC(=S)N1CCN(c2ncccn2)CC1 | -29.3% (inactive)
49 | COc1cc(S(=O)(=O)N(Cc2cccs2)C2CC2)ccc1-n1cnnn1 | 1.4% (inactive)
50 | O=C(CN1CCOCC1)N/N=C/c1ccc(-c2ccc(Br)cc2)o1 | -11.9% (inactive)
51 | Cc1ccc(NC(=O)c2nc[nH]c2C(=O)N[C@@H](CCCCNC(=O)OC(C)(C)C)C(=O)OC(C)(C)C)cc1 | -46.2% (inactive)
52 | Cc1ccc2[nH]c3c(=O)n(Cc4ccccn4)cnc3c2c1 | 14.7% (inactive)
53 | COC(=O)CN1C(=O)C(O)=C(C(C)=O)C1c1ccc([N+](=O)[O-])cc1 (stereo not given) | -31.9% (inactive)
54 | C/C(=N\Nc1cccc(C(=O)O)c1)c1ccc2c(c1)Nc1ccccc1S2 | 92% (active)
55 | Cc1ccc(S(=O)(=O)/N=C(/Nc2ccccn2)c2ccc(Cl)cc2)cc1 | 1% (inactive)
56 | COc1ccc(N2C(=O)C3CCCN3C2c2cc(OC)c(OC)cc2OC)cc1 (stereo not given) | -12.4% (inactive)
57 | COc1cccc(-c2nnc(SCCOc3ccc4c(C)cc(=O)oc4c3)o2)c1 | -1.18% (inactive)
58 | N#Cc1cccc(NC(=O)COC(=O)c2ccccc2C(=O)c2ccc(Cl)c([N+](=O)[O-])c2)c1 | -7.05% (inactive)
59 | O=C(N/N=C/c1ccc(Br)o1)c1cncc(Br)c1 | -13.1% (inactive)
60 | CC(Sc1nnc2c(n1)C1CCC2(C)C1(C)C)C(=O)Nc1ccccc1 (stereo not given) | 66.7% (active)

— PubChem BioAssay AID1021 (Emory University Molecular Libraries Screening Center, 2008)
